Experimental data published in the supplement of paper PMC8285479.
Structures can show the parent of a compound that is named as a salt. ± gives the standard deviation of the averaged measurements. Whole data set: some 1,900 compounds, median “normalised cell viability (NPI; 0 = phenylarsine oxide control, 1 = DMSO control)” near 1, cut for the lowest 2% near 0.039. What follows is part of a selection rich in the lowest values, with near analogues and random picks from the rest.

Test system: NCI-H1944
Test: normalised cell viability (NPI; 0 = phenylarsine oxide control, 1 = DMSO control) (fraction of DMSO control); NCI-H1944 is a non-small cell lung cancer line; higher = more viable cells (less compound toxicity)
Details: 6 days
[1] = glucocorticoid arm: hydrocortisone 2.75 uM co-treatment, compound 1 µM
[2] = glucocorticoid arm: hydrocortisone 2.75 uM co-treatment, compound 5 µM
[3] = glucocorticoid arm: hydrocortisone 2.75 uM pre-treated 2 days and continued, compound 1 µM
[4] = glucocorticoid arm: hydrocortisone 2.75 uM pre-treated 2 days and continued, compound 5 µM
[5] = glucocorticoid arm: vehicle, compound 1 µM
[6] = glucocorticoid arm: vehicle, compound 5 µM
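Note: CTB read-out in 384-well plates, triplicate wells, NPI normalised per plate against 1 µM phenylarsine oxide (0) and 0.1% DMSO (1) controls.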

SMILES	normalised cell viability [1]	normalised cell viability [2]	normalised cell viability [3]	normalised cell viability [4]	normalised cell viability [5]	normalised cell viability [6]
CCN(CC)CCNC(=O)c1ccc(NC(C)=O)cc1 [N-Acetylprocainamide hydrochloride]	0.9787 ± 0.0049	0.974 ± 0.0099	0.9943 ± 0.0067	0.977 ± 0.027	0.9883 ± 0.0038	0.9807 ± 0.0087
O=C(/C=C/c1ccc2ccccc2n1)c1ccncc1	1.01 ± 0.013	1.067 ± 0.0058	1.02 ± 0.01	1.02 ± 0.015	1.01	1.01 ± 0.01
NC(Cc1cccc(-c2ccccc2CP(=O)(O)O)c1)C(=O)O (stereo not drawn) [Phenylbenzene-omega-phosphono-alpha-amino acid]	0.9963 ± 0.0055	1.1 ± 0.021	1.06 ± 0.087	1.04 ± 0.021	1.017 ± 0.0058	1.03 ± 0.01
CC(C)(C)c1ccc(S(=O)(=O)/C=C/C#N)cc1	0.9913 ± 0.008	0.41 ± 0.055	0.9847 ± 0.007	0.9755 ± 0.0021	0.972 ± 0.0092	0.00936 ± 0.004
Cc1ccc(S(=O)(=O)C=CC#N)cc1	0.979 ± 0.013	0.976 ± 0.0056	0.9813 ± 0.0023	0.997 ± 0.023	0.988 ± 0.011	0.688 ± 0.081
CC(/C=C/c1cccc(Oc2ccc(F)cc2)c1)N(O)C(N)=O (stereo not given)	1.017 ± 0.0058	1.07 ± 0.01	1.01 ± 0.011	1.06 ± 0.014	1.02 ± 0.015	1.023 ± 0.0058
O=C(O)[C@@H]1C[C@H](C(=O)O)N1 [cis-Azetidine-2,4-dicarboxylic acid]	0.992 ± 0.0044	0.97 ± 0.015	0.997 ± 0.012	1	0.9863 ± 0.0029	0.976 ± 0.011
OC[C@H]1NC[C@H](O)[C@@H](O)[C@@H]1O [1-Deoxynojirimycin hydrochloride]	1.01 ± 0.011	0.984 ± 0.025	0.995 ± 0.015	0.969 ± 0.0066	1.003 ± 0.0058	0.991 ± 0.013
CN(C)CCC(c1ccc(Cl)cc1)c1ccccn1 (racemic) [(±)-Chlorpheniramine maleate]	0.9833 ± 0.0025	0.985 ± 0.018	0.9843 ± 0.0078	0.991 ± 0.028	0.9727 ± 0.0021	0.987 ± 0.0069
OC[C@H]1NC[C@@H](O)[C@@H]1O [1,4-Dideoxy-1,4-imino-D-arabinitol]	0.9993 ± 0.0011	0.9807 ± 0.0015	0.997 ± 0.014	0.976 ± 0.027	1.002 ± 0.007	0.992 ± 0.012
Cn1c(=O)n(-c2ccc(C(C)(C)C#N)cc2)c2c3cc(-c4cnc5ccccc5c4)ccc3ncc21	0.421 ± 0.017	0.496 ± 0.04	0.629 ± 0.0076	0.633 ± 0.071	0.255 ± 0.013	0.408 ± 0.047
COc1ccc(-c2ccc3ncc4c(c3c2)n(-c2ccc(N3CCNCC3)c(C(F)(F)F)c2)c(=O)n4C)cn1	0.00163 ± 0.00092	0.000434 ± 0.00018	0.25 ± 0.021	0.0016 ± 0.00014	0.000974 ± 0.00058	0.000275 ± 0.00038
c1ccc(C2CN3CCSC3=N2)cc1 (single isomer, unassigned; (-)) [(-)-Tetramisole hydrochloride]	1.017 ± 0.0058	1.01 ± 0.015	1.02 ± 0.015	1.02 ± 0.015	1.02	1.02 ± 0.015
O=Nc1c(-c2c(O)[nH]c3cc(Br)ccc23)[nH]c2ccccc12	1.15 ± 0.01	1.24 ± 0.032	1.127 ± 0.011	1.16 ± 0.031	1.04 ± 0.01	1.07 ± 0.01
CCN1CCN(Cc2ccc(Nc3ncc(F)c(-c4cc(F)c5nc(C)n(C(C)C)c5c4)n3)nc2)CC1	0.493 ± 0.041	0.312 ± 0.06	0.528 ± 0.03	0.599 ± 0.14	0.252 ± 0.028	0.000109 ± 0.00093
N=C(NC(=O)c1nc(Cl)c(N)nc1N)Nc1ccccc1 [Phenamil methanesulfonate]	1.01 ± 0.011	1.04 ± 0.025	0.894 ± 0.22	1.06 ± 0.025	1.007 ± 0.0058	0.9977 ± 0.004
CCCCOc1c(C(=O)c2c(F)cc(C)cc2F)c[nH]c2nncc1-2	0.91 ± 0.018	0.988 ± 0.017	0.9857 ± 0.0032	1.02 ± 0.022	0.561 ± 0.04	0.861 ± 0.018
CN(C)CCCn1cc(C2=C(c3c[nH]c4ccccc34)C(=O)NC2=O)c2ccccc21	0.992 ± 0.017	1.06 ± 0.011	1.01 ± 0.02	1.01 ± 0.059	1.03 ± 0.011	1.05
Cn1cc(C2=C(c3cn(CCCSC(=N)N)c4ccccc34)C(=O)NC2=O)c2ccccc21 [Ro 31-8220 Mesylate]	0.998 ± 0.013	0.125 ± 0.013	0.973 ± 0.036	0.297 ± 0.087	1.013 ± 0.0058	0.0242 ± 0.0022
O=Nc1ccc2oc(=O)ccc2c1 [6-Nitroso-1,2-benzopyrone]	1.02 ± 0.01	1.02 ± 0.015	1.027 ± 0.0058	0.857 ± 0.29	1.013 ± 0.0058	1.02 ± 0.01
CN(C)CCC(c1ccc(Br)cc1)c1ccccn1 (single isomer, unassigned; (+)) [(+)-Brompheniramine maleate]	1.01 ± 0.017	1.023 ± 0.0058	1.05 ± 0.04	1.03 ± 0.021	1.006 ± 0.0069	1.02 ± 0.011
Nc1ncnc2c1ncn2[C@@H]1O[C@H](COP(=O)(O)CP(=O)(O)OP(=O)([O-])O)[C@@H](O)[C@H]1O.[Li+] [alpha,beta-Methylene adenosine 5'-triphosphate lithium salt]	1.02 ± 0.011	1 ± 0.036	1.01 ± 0.014	0.992 ± 0.013	1.005 ± 0.0081	1.02 ± 0.021
Cc1nc(N=Nc2cc(S(=O)(=O)O)c3cc([N+](=O)[O-])cc(S(=O)(=O)O)c3c2)c(COP(=O)(O)O)c(C=O)c1O [PPNDS tetrasodium]	1.001 ± 0.0085	1.01 ± 0.037	1.013 ± 0.0058	0.857 ± 0.27	0.9973 ± 0.0021	0.999 ± 0.0098
CC(NC(=O)C(O)c1cc(F)cc(F)c1)C(=O)NC1C(=O)N(C)c2ccccc2-c2ccccc21 (stereo not given)	0.973 ± 0.013	0.995 ± 0.017	0.977 ± 0.015	1.007 ± 0.0058	0.9893 ± 0.0038	0.9993 ± 0.0011
CO[C@H](C(=O)[C@@H](O)[C@@H](C)O)[C@@H]1Cc2cc3cc(O[C@H]4C[C@@H](O[C@H]5C[C@@H](O)[C@H](O)[C@@H](C)O5)[C@H](O)[C@@H](C)O4)c(C)c(O)c3c(O)c2C(=O)[C@H]1O[C@H]1C[C@@H](O[C@H]2C[C@@H](O[C@H]3C[C@](C)(O)[C@H](O)[C@@H](C)O3)[C@@H](O)[C@@H](C)O2)[C@H](O)[C@@H](C)O1 [Plicamycin]	0.0675 ± 0.0023	0.0276 ± 0.0011	0.102 ± 0.0097	0.0631 ± 0.0043	0.0202 ± 0.0011	0.011 ± 0.0021
